Assay outcomes as filed in PubChem.
TDP-43 yeast inh: TDP-43 toxicity inhibition in yeast | TDP-43 expressing yeast growth rescue, BacTiter-Glo, 24 h | AID 652104 | Potency, µM (top dose mostly 46.1 µM), for inactives: at the top dose growth rescue (activation), actives largely listed as activators | actives 1.8% (n = 410,000); also: % of control where 0% means no effect; nearly all actives have a fitted effect of over 50% in size
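In this qHTS, compounds that restore growth of yeast expressing TDP-43 appear as activators. Cells (OD600=0.02, galactose medium, raffinose-pregrown) are incubated with compound 24 hr at 30 deg C and growth is quantified by BacTiter-Glo.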
FUS suppressor: rescues growth of FUS-expressing yeast. S. cerevisiae FUS-expressing, growth rescue, OD600, 24 h. Potency, µM (top dose mostly 76.6 µM), usual class: activators. actives 0.24% (n = 390,000). AID 1347120;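 also: plate controls were DMSO vehicle for no effect and reference control for full effect; nearly all actives have a fitted effect of over 55% in size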
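Yeast expressing FUS under galactose induction, OD 0.005 in 2% galactose medium; compounds in a dilution series, 24 h at 30C. Growth rescue by absorbance at 600 nm; CP55940 positive control, DMSO negative.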
Abeta yeast res: restores growth of yeast expressing A-beta42 peptide. yeast expressing A-beta42, growth rescue, OD600, 48 h; response scale: 0% DMSO, 100% iron-clioquinol control. Potency, µM (top dose mostly 46.1 µM), actives largely listed as activators. actives 0.063% (n = 410,000); also: nearly all actives have a fitted effect of over 55% in size
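Yeast A-beta toxicity model in growth medium with pinned compounds, 48 h at 30 C; growth read as absorbance at 600 nm. Normalized to FeCl3/clioquinol equimolar mix (positive) and DMSO (negative).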
aSyn yeast inh: rescues yeast growth from alpha-synuclein toxicity | Yeast expressing alpha-synuclein, growth rescue, BacTiter-Glo, 24 h | Potency, µM (top dose mostly 46.1 µM), for inactives: top-dose growth rescue (activation), actives largely listed as activators | actives 0.14% (n = 370,000); also: % of control where 0% means no effect; nearly all actives have a fitted effect of over 65% in size
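Rescue of yeast growth: cells expressing toxic alpha-synuclein, induced in galactose at OD600 0.02, incubated with compound 24 h at 30 C. ATP luminescence quantified growth; inhibitors of toxicity appear as activators.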
* hit, by the source's call; i = inactive; ? = inconclusive; / = not tested or not shown; [ ] = remark or other dose. In the library only some 2.1% were active in any assay of this set; here they are far more common. Calls follow the shape of the dose curve; as a rule, active = well fitted curve in the direction sought with a large enough effect; inconclusive = small, poorly fitted or top-dose-only effect, or another doubt; inactive = no such curve, though single readings can be large; an effect the other way counts as inactive or inconclusive. Potency is read from the fitted curve at half-maximal effect.

SMILES	TDP-43 yeast inh	FUS suppressor	Abeta yeast res	aSyn yeast inh
COc1ccc(-c2nc(CNS(=O)(=O)c3cccc(F)c3)cs2)cc1	12.6µM*	i	i	/
O=C1CN(c2nc(-c3cccs3)nc3sc4c(c23)CCCC4)CCN1	20.3%	35.5µM*	i	19.9%
O=C(O)C1C2C=CC(C3CC23)C1C(=O)O (stereo not drawn)	14.1µM*	i	i	6.6%
O=C(NNc1nc2ccc(F)cc2s1)c1cccc(F)c1	12.6µM*	i	?	?
CCOc1ccccc1N(CC)C(=O)Cn1ncc2c1-c1ccccc1OC2	?	i	i	/
NS(=O)(=O)Nc1cccc2cccnc12	/	/	/	-2.1%
COC(=O)c1ccccc1NC(=O)c1nc(-c2ccc(C)cc2)n2c1CCCCC2	14.4%	i	i	5.5%
Cc1ccc(S(=O)(=O)NCCc2csc(-c3cccc(F)c3)n2)cc1	17.8µM*	i	i	/
O=C(OCn1ncc(Br)c(Br)c1=O)c1ccc(F)cc1	?	i	i	-70.8%
CCOC(=O)c1ccccc1NC(=O)NCc1cccn1Cc1ccc(F)cc1	18.2%	i	i	/
CCOc1ccccc1N1CCN(C(=O)/C=C/c2cccc([N+](=O)[O-])c2)CC1	14.1µM*	i	i	13.1%
Cc1[nH]n(C(N)=S)c(=O)c1N=Nc1ccc(S(=O)(=O)N2CCCCCC2)cc1	3.98µM*	i	i	1.9%
CCOC(=O)CNC(=S)N(Cc1ccccc1F)C1CCCCC1	?	i	7.08µM*	-0.8%
Cc1cccc(CS(=O)(=O)c2ncc(Cl)c(C(=O)Nc3nnc(C(C)C)s3)n2)c1	?	i	i	18.9%
NC(=O)N/N=C/c1ccc([N+](=O)[O-])o1	12.8%	i	i	6.0%
C=Cc1ccc(Cn2nc(-c3ccccc3)ccc2=O)cc1	11.2µM*	?	i	?
CC(=O)Nc1nc(COc2ccc3ccccc3c2)cs1	7.08µM*	i	i	/
COc1ccc(NC(=O)CC2(CC(=O)O)CCCC2)cn1	12.6µM*	i	i	3.6%
Cc1ccc(OCCn2cc(C(=O)c3ccco3)c3ccccc32)cc1C	11.6%	i	i	/
CN(C(=O)CSc1ncnc2ccccc12)C1CCCCC1	12.6µM*	i	i	4.4%
Cc1cc(NC(=O)COC(=O)c2ccc(Cl)cc2)no1	18.1%	i	i	3.5%
CCCCN(CCCC)C(=O)c1cc2c(=O)n3ccccc3nc2s1	?	i	i	/
O=C(Nc1ccc(OCc2cc(=O)n3c4c(sc3n2)CCCC4)cc1)c1ccc(F)cc1	10.5%	i	i	/
O=C(O)CCc1nnc2cnc3ccccc3n12	6.6%	i	i	/
Nc1cccc2c1C(=O)N(c1ccccc1)C2=O	35.5µM*	i	i	-17.1%
SMILES	TDP-43 yeast inh	FUS suppressor	Abeta yeast res	aSyn yeast inh
Brc1ccc(OCc2nnnn2-c2ccccc2)cc1	22.4µM*	i	i	-9.3%
N/C(Cc1ccc([N+](=O)[O-])cc1)=N\OC(=O)c1ccc([N+](=O)[O-])cc1	17.8µM*	/	i	0.4%
Cc1cc(NC(=O)c2cc(-c3ccccc3Cl)nc3ccccc23)no1	14.1µM*	i	i	2.4%
O=[N+]([O-])c1cccc(C=NNc2ccc3ccccc3n2)c1O	?	/	i	2µM*
CCOc1ccc(NC(=O)CC2C(=O)N(c3ccccc3)C(=O)N2Cc2cccc(OC)c2)cc1 (stereo not drawn)	9.4%	i	i	/
Cc1[nH]nc2c1-c1nc3ccccc3nc1C(C)(C)C2	22.4µM*	i	i	-0.3%
Cc1ccc(CSc2nnc(CCCCCNC(=O)OC(C)(C)C)o2)cc1	3.9%	?	i	10.8%
CCCCCCCCCCS(=O)(=O)N/N=C/c1ccc(O)cc1	14.1µM*	i	i	?
CCOc1ccc(CCNC(=O)c2cc3c(=O)oc4ccc(C)cc4c3s2)cc1OCC	15.8%	i	i	/
O=[N+]([O-])c1ccc(CSc2nnc(Cc3ccccc3)o2)cc1	?	i	i	13.2%
CC(OC(=O)/C=C/c1ccccc1)C(=O)Nc1ccc2c(c1)OCCO2 (stereo not drawn)	12.2%	i	i	6.4%
O=C(Cc1cccs1)Nc1ccc(S(=O)(=O)Nc2ncccn2)cc1	-0.5%	10µM*	i	-14.0%
CC(C)C[C@H]1COCCS(=O)(=O)N1Cc1cccc(Cl)c1	?	i	i	0.7%
